# Compound activity: PubChem BioAssay, National Center for Advancing Translational Sciences (NCATS)
# HP1b chromo inh = inhibitors of HP1-beta chromodomain binding to methylated histone tails | AlphaScreen HP1-beta / biotin-H3K9me3 peptide binding | Potency, µM (series often up to 114 µM), for inactives: top-dose activity change, negative = inhibition, usual class: inhibitors | AID 540317 | hit rate 0.56% among 390,000 | P83916; further: nearly all actives have a fitted effect of over 70% in size
#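 AlphaScreen: HP1-beta (50 nM) preformed 30 min with biotin-H3(1-18)K9me3 peptide (50 nM) in PBS pH 7.4, 0.01% Tween-20. Compound added for 30 min at RT, then streptavidin donor/nickel chelate acceptor beads (10 ug/mL) for 30 min.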
# Sfp PPTase inh = blocks B. subtilis Sfp PPTase activity; Q9F4F7; Biochemical Sfp PPTase activity, qHTS; Potency, µM, for the others: largest response in the series, negative = inhibition, most hits filed as inhibitors; hit rate 3.5% among 310,000; AID 1490;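 further: the enzyme is Sfp with the accession as filed and its product quenches rhodamine fluorescence; 0% = enzyme reaction without inhibitor and -100% = no enzyme wells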
#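 Compounds were incubated with enzyme (final 15 nM) for 15 min at room temperature before substrate addition started the reaction. Fluorescence at 525 nm excitation, 598 nm emission was recorded immediately and after 30 minutes.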
# G9a inh = G9a (human) methyltransferase inhibition. G9a H3K9 monomethylation, AlphaScreen, 2 h. hit rate 8.8% among 350,000. AID 504332. Potency, µM (top dose mostly 102 µM), inactives show at the highest dose activity, negative = inhibition, usual class: inhibitors; further: on the % scale 0 is the no-effect control and ±100 the full control effect; nearly all actives have a fitted effect of over 75% in size
#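 Step 1: enzyme (final 20 nM) with compound, 15 min RT. Step 2: substrate peptide 500 nM and SAM 20 uM, 2 h RT. Step 3: anti-H3K9me1 antibody and AlphaScreen beads, 10 min, then plate read.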
# BAZ2B block = inhibitors of human BAZ2B bromodomain; AlphaScreen BAZ2B-H3K14Ac peptide displacement; Potency, µM (series often up to 114 µM), inactives show at the highest dose activity change, negative = inhibition, actives largely listed as inhibitors; hit rate 4.4% among 360,000; further: on the % scale 0 is the no-effect control and ±100 the full control effect; nearly all actives have a fitted effect of over 60% in size
#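 AlphaScreen displacement of biotin-H3(5-23)K14Ac peptide (50 nM final) from BAZ2B (50 nM final) in PBS pH 7.4, 0.01% Tween-20; complex preformed 30 min RT, then compounds (top 110 uM) 30 min RT, beads 20 min dark.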
# JMJD2A Tudor inh = blocks the human JMJD2A Tudor domain | hit rate 4.4% among 390,000 | Potency, µM (titrated, usually from 114 µM), for inactives: top-dose activity change, negative = inhibition, usual class: inhibitors | AlphaScreen JMJD2A-Tudor / H3K4me3 peptide binding | O75164; further: on the % scale 0 is the no-effect control and ±100 the full control effect; nearly all actives have a fitted effect of over 50% in size
# Target sequence (O75164 whole entry, looked up, the tested form may be a part): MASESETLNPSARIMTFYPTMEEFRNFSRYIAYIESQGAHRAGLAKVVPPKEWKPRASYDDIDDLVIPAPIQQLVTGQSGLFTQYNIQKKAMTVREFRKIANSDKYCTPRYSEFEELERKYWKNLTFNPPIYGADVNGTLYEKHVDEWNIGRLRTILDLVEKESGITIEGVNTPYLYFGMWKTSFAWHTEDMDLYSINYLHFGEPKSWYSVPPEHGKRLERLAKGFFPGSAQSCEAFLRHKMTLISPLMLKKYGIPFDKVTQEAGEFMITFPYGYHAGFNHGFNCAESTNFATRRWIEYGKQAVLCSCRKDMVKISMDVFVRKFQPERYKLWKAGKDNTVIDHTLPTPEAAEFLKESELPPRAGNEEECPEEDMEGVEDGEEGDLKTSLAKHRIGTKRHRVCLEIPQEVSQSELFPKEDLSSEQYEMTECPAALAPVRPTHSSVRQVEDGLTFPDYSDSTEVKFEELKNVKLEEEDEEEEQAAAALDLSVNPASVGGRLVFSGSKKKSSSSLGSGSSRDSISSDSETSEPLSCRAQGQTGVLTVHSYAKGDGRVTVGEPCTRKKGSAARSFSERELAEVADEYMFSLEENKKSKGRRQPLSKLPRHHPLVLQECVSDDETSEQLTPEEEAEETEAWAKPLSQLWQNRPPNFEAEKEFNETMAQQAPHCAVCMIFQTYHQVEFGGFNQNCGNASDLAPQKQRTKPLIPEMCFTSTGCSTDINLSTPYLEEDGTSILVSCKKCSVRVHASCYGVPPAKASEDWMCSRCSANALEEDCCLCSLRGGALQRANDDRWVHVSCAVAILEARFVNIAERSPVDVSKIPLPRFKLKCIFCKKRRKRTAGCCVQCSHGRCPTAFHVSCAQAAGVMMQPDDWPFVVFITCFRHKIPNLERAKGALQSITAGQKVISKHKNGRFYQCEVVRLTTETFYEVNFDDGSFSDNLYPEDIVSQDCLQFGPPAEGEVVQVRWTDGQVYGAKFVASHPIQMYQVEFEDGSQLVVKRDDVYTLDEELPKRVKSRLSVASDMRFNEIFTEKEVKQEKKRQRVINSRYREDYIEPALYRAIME
# PLK1 PBD inh = PLK1 (human) polo-box domain binding inhibition | hit rate 2.8% among 360,000 | Plk1 PBD binding of FITC phosphopeptide, fluorescence polarization | P53350 | Potency, µM, without a hit: max response, negative = inhibition, hits mostly inhibitors; further: series mostly up to about 57 µM; on the % scale 0 is the no-effect control and ±100 the full control effect; nearly all actives have a fitted effect of over 65% in size
# Numbers without * were called inactive; u = inconclusive; x = no result shown; [ ] = dose if it differs, or a comment. Most compounds without a hit are left out; they make up all but 12% or so of the library. The call rests on the fitted dose curve; in most records, active means well fitted curve in the direction sought with a large enough effect; inconclusive means small, poorly fitted or top-dose-only effect, or another doubt; inactive means no such curve, though single readings can be large; an effect the other way counts as inactive or inconclusive. Potency means the concentration at half of the fitted maximal effect.
SMILES,HP1b chromo inh,Sfp PPTase inh,G9a inh,BAZ2B block,JMJD2A Tudor inh,PLK1 PBD inh
COCCCN1C(=O)C(CC(=O)NCc2ccco2)CC(C(=O)N(C)C)=C1C (stereo not given),x,x,x,x,x,-5%
CCSc1ccc2c(c1)N(CCCN1CCN(C)CC1)c1ccccc1S2,u,-9%,14µM*,35µM*,40µM*,-7%
CCN1C(=O)S/C(=C/c2ccc(Sc3nc4ccccc4[nH]3)o2)C1=O,18%,12%,11µM*,-2%,-24%,-10%
Brc1ccccc1-c1nnc2sc(-c3ccc4c(c3)OCCO4)nn12,15%,-8%,6%[12.7 µM],1%,-18%,-4%
N#CC1=C(N)C2=CCCC[C@H]2[C@H](c2ccccc2)C1(C#N)C#N,36%,-9%,u,-30%,-31%,-27%
Nc1nonc1-n1nnc(C(=O)N/N=C/c2cccc(O)c2)c1CN1CCCC1,31%,0%,45µM*,-19%,-7%,-9%
C=CCn1c(=O)/c(=C/c2ccc(C)o2)s/c1=C(/C#N)C(=O)c1ccccc1,u,u,u,11µM*,-18%,u
COc1ccc(CNc2ccnc(-c3cccnc3)n2)c(OC)c1,x,u,-23%[0.501 µM],x,x,x
CC(C)CCC(O)(CCC(C)C)C(=O)NN1CCCCC1,32%,4%,12%[59 µM],u,-7%,6%
Oc1ccc(N=Nc2ccc3ccccc3c2)cc1,u,-8%,-3%[0.501 µM],32µM*,45µM*,7%
CC(=O)CCc1ccc(OCCCCn2cncn2)cc1,70%,-6%,u,-8%,-7%,-19%
O=C(c1ccc([N+](=O)[O-])cc1)N1CCN(c2ncccn2)CC1,8%,x,x,x,-4%,-2%
N#C/C(=C\c1cccs1)C(=O)Nc1nccs1,-18%,8%,10%[12.7 µM],50µM*,20µM*,u
CCCNC(=S)N1CCC(NC(=O)c2ccc(C)cc2)CC1,16%,3%,-9%,u,-14%,-18%
Cc1ccc(-c2csc(Nc3ccc(C(=O)O)cc3)[n+]2Cc2ccccc2)cc1,-26%,13%,15%,-38%,40µM*,u
CC(=O)Nc1ccc2c(=O)n(-c3ccccc3)sc2c1,x,x,x,x,x,2.4µM*
CC(NC(=O)c1ccco1)C(=O)N1CCN(S(=O)(=O)c2ccccc2C#N)CC1 (stereo not given),34%,x,11%[59 µM],7%,5%,7%
COc1ccccc1Cn1ccn(CC(=O)Nc2c(C)cc(C)cc2C)c(=O)c1=O,26%,x,-1%[59 µM],3%,-17%,x
C(=C\c1ccccc1)/CN1CCN(Cc2ccc3c(c2)OCO3)CC1,u,-36%,x,50µM*,1.3µM*,4%
CC(C)COC(=O)N(C)C[C@@H]1OCc2cnnn2CCCC(=O)N([C@H](C)CO)C[C@@H]1C,x,x,x,x,x,-5%
CC(=O)N1CCc2cc(S(=O)(=O)NC(CC(C)C)C(=O)Nc3ccc(C(C)C)cc3)ccc21 (stereo not given),27%,x,-7%[59 µM],x,-12%,x
COc1ccc(CNc2oc(-c3ccccc3)nc2C#N)cc1,-17%,-12%,40µM*,45µM*,u,-12%
CCOC(=O)CC1C(=O)NCCN1c1nc2c(C)cccn2c(=O)c1/C=C1\SC(=S)N(CC(C)C)C1=O (stereo not given),x,-24%,-32%,-4%,x,x
O=C(NCCc1ccc2c(c1)OCCO2)c1ccccc1F,20%,5%,2%[59 µM],-3%,-1%,-14%
COc1cc(/C=C2\SC(N)=NC2=O)ccc1OCC(=O)Nc1ccc(C)cc1,14%,-4%,-4%[59 µM],-37%,-19%,3%
SMILES,HP1b chromo inh,Sfp PPTase inh,G9a inh,BAZ2B block,JMJD2A Tudor inh,PLK1 PBD inh
CCN(C(=O)COC(=O)/C=C/c1cccc([N+](=O)[O-])c1)c1c(N)n(Cc2ccccc2)c(=O)[nH]c1=O,32%,x,u,13%,-3%,-2%
O=C(NCc1cccnc1)c1ccc(-c2cc(Cl)ccc2Cl)o1,50%,56µM*,x,u,-26%,-23%
C=CCN1C(=O)N/C(=C/c2ccc(C)o2)C1=O,-8%,10µM*,u,-1%,-18%,u
COC(=O)CNC(=O)C1(C)C=CC2(CCCCC2)N1C(C)=O (stereo not given),x,16%,x,x,x,x
CCCCc1ccc(NC(=O)CSc2nc(=O)[nH]c3c2CCCC3)cc1,36%,x,-15%[59 µM],-4%,-10%,x
C#CCOCCOCCOCCNc1nc(N2CCN(C(=O)C([C@@H](C)CC)n3cc(C(N)COC(=O)C(F)(F)F)nn3)CC2)nc(N2CCN(C(=O)[C@H](CCCCN)n3cc(C(N)[C@H](C)CC)nn3)CC2)n1 (stereo not given in full),18%,x,x,x,56µM*,-2%
CN(C)c1ccc(CNC(=O)CCC(=O)N2Cc3ccccc3Oc3ncccc32)cc1,7%,x,u,-4%[57.1 µM],-34%,x
Cc1cc(C)cc(NC(=O)CSc2n[nH]c(-c3cccnc3)n2)c1,21%,8%,12%,4%,-11%,-14%
COc1ccc2nc(N=NC3=C(O)CC(C)(C)CC3=O)sc2c1,u,u,u,40µM*,u,-18%
Cc1cc(C)cc(NC(=O)CSc2nc(=O)n(CCCN3CCOCC3)c3c2CCCC3)c1,10%,x,-30%,0%,-21%,-3%
CCOC(=O)c1c(N)sn(-c2ccccc2C)c1=S,-71%,18µM*,5.6µM*,u,56µM*,5.3µM*
CSc1nc2nc(C)c(CCC(=O)OCC(=O)Nc3ccc(F)cc3)c(C)n2n1,15%,x,-7%,13%,-12%,0%
COc1ccc(-c2csc(Nc3ccccc3)[n+]2Cc2ccccc2)cc1,u,-15%,16µM*,x,-3%,-2%
CC(=O)c1ccc(N2CCN(S(=O)(=O)c3ccc4c(c3)CC(=O)N4)CC2)cc1,44%,18%,x,1%,-29%[229 µM],-12%
Cn1nc([N+](=O)[O-])c(C(C#N)c2nc3ccccc3n2C)c(Cl)c1=O (stereo not given),u,9%,u,35µM*,u,u
CCCCn1c2c(c(=O)n(C)c1=O)C(CC(=O)OCC(=O)Nc1cccc(C(F)(F)F)c1)C(=O)N2 (stereo not given),28%,14%,32µM*,-4%,-17%,-12%
Cc1ccc2sc(N(CCCN(C)C)C(=O)CN3C(=O)c4ccccc4C3=O)nc2c1C,-13%,-8%,50µM*,x,-36%,-14%
COc1ccc(NC(=O)CSc2nnc3c(n2)[nH]c2ccc(S(=O)(=O)N(C)C)cc23)c(OC)c1,3%,x,x,x,-33%,x
